Data published in PubChem BioAssay (NCATS).
Inconclusive results are not listed. Entries that show only a call come without a potency. The source made the active and inactive calls. Calls come from the whole dose curve; tested in HEK293 reporter line.

Experiment: qHTS for Inhibitors of the Functional Ribonucleoprotein Complex (vRNP) of Lassa (LASV) Arenavirus: Viability assay - alamar blue signal for LASV Primary Screen (AID 1347083); note: nearly all actives have a fitted effect of over 80% in size
Conditions: cell viability, alamar blue fluorescence (LASV minigenome counter-screen); series mostly up to 57.5 µM

| SMILES | Potency |
| --- | --- |
| O=C(NN1CCCC1)NS(=O)(=O)c1ccc(Cl)cc1 | inactive |
| Nc1c2c(nc3c1CCC3)CCCC2 | inactive |
| Cc1cccc(CN2CCN(C(c3ccccc3)c3ccc(Cl)cc3)CC2)c1 (stereo not given) | inactive |
| C[C@@H]1CCC[C@H](C)N1CCCC(O)(c1ccccc1)c1ccccn1 (stereo not given in full) | inactive |
| CCCCN1CCCC1C(=O)Nc1c(C)cc(C)cc1C (stereo not given) | inactive |
| COc1ccccc1N1CCN(CC(O)COc2cccc3ccccc23)CC1 (stereo not given) | inactive |
| CCN(CC)CCOc1ccc(Cc2ccccc2)cc1 | inactive |
| CC(C)C(=O)Nc1cccc(C2CN3CCSC3=N2)c1 (stereo not given) | inactive |
| C/C=C/c1ccc(O)c(OC)c1 | inactive |
| COc1ccc2c(c1)c(CC(=O)O)c(C)n2C(=O)c1ccc(Cl)cc1 | inactive |
| CCCCNc1ccc(C(=O)OCCN(CC)CC)cc1 | inactive |
| O=C(O)c1cn(-c2ccc(F)cc2)c2cc(N3CCNCC3)c(F)cc2c1=O | inactive |
| COC(=O)[C@H]1[C@H]2C[C@@H]3c4[nH]c5cc(OC)ccc5c4CCN3C[C@H]2C[C@@H](OC(=O)COc2ccc(OC)cc2)[C@@H]1OC | inactive |
| O=C(COc1ccc(Cl)cc1)N1CCN(Cc2ccc3c(c2)OCO3)CC1 | inactive |
| Cc1ncc([N+](=O)[O-])n1C | inactive |
| c1ccc(CCNc2nc(-c3ccccc3)cs2)cc1 | inactive |
| Cc1cc(N)c2cc(NC(=O)Nc3ccc4nc(C)cc(N)c4c3)ccc2n1 | inactive |
| CCc1cccc2c3c([nH]c12)C(CC)(CC(=O)O)OCC3 (stereo not given) | inactive |
| CN(C)CCCN1c2ccccc2Sc2ccccc21 | inactive |
| Cc1c(F)cc2c(=O)c(C(=O)O)cn3c2c1CCC3C (stereo not given) | inactive |
